According to PubChem BioAssay (NCATS):
Results filed as inconclusive are left out. Calls of active or inactive are those of the source. Calls come from the whole dose curve; as a rule, active = well fitted curve in the direction sought with a large enough effect; inconclusive = small, poorly fitted or top-dose-only effect, or another doubt; inactive = no such curve, though single readings can be large; an effect the other way counts as inactive or inconclusive.

How the values were obtained:
MKL-1 = test: qHTS assay to identify novel small-molecules to repurpose for Merkel cell carcinoma treatment (AID 1296009); conditions: MCC and control cell lines, CellTiter-Glo viability, 72 h; series mostly up to 46 µM; note: nearly all actives have a fitted effect of over 60% in size
In short: (§1)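 Cell viability, measured as CellTiter-Glo luminescence, was normalized between DMSO and no-cell wells. The cells had been exposed to 8- or 11-point compound dilutions for 72 hr at 37 degree celsius.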

MKL-2 = test: as above; conditions: MCC and control cell lines, CellTiter-Glo viability, 72 h; series mostly up to 46 µM
In short: as §1

NIH3T3 = test: as above; conditions: MCC and control cell lines, CellTiter-Glo viability, 72 h; at 44.8 µM (top of the series) unless noted
In short: as §1

UISO = test: as above; conditions: MCC and control cell lines, CellTiter-Glo viability, 72 h; series mostly up to 46 µM
In short: as §1

WaGa = test: as above; conditions: MCC and control cell lines, CellTiter-Glo viability, 72 h; series mostly up to 46 µM
In short: as §1

C33A = test: Primary qHTS to identify gynecologic anti-cancer compounds using libraries of approved drugs and bioactive compounds (AID 1345084); conditions: Gynecologic cancer cell panel viability, ATPlite luminescence, 48 h; series mostly up to 57.5 µM; note: nearly all actives have a fitted effect of over 55% in size
In short: (§2)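 Cells, 1,000 per well, were allowed to settle for 16 h at 37 C before compound addition. Five concentrations were tested for 48 h, and viability was read by ATPlite luminescence after 15 min at room temperature.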

CAOV3 = test: as above; conditions: Gynecologic cancer cell panel viability, ATPlite luminescence, 48 h; series mostly up to 57.5 µM
In short: as §2

CASKI = test: as above; conditions: Gynecologic cancer cell panel viability, ATPlite luminescence, 48 h; series mostly up to 57.5 µM
In short: as §2

Es-2 = test: as above; conditions: Gynecologic cancer cell panel viability, ATPlite luminescence, 48 h; series mostly up to 57.5 µM
In short: as §2

HeLa = test: as above; conditions: Gynecologic cancer cell panel viability, ATPlite luminescence, 48 h; series mostly up to 57.5 µM
In short: as §2

Measured: activity change, negative = cytotoxicity
% is set by controls: 0 for no effect and ±100 for the full control effect.

CC(CN(C)C)C(C)(O)Cc1ccc(Cl)cc1 (configuration not stated)
inactive: MKL-1 | MKL-2 | NIH3T3 | UISO | WaGa | C33A | CAOV3 | CASKI | Es-2 | HeLa

CC(N)CCCC(C)(C)O (configuration not stated)
inactive: MKL-1 | MKL-2 | NIH3T3 | UISO | WaGa | C33A | CAOV3 | CASKI | Es-2 | HeLa

O=S1(=O)OC(c2ccc(O)cc2)(c2ccc(O)cc2)c2ccccc21
inactive: MKL-1 | MKL-2 | NIH3T3 | UISO | WaGa | C33A | CAOV3 | CASKI | Es-2 | HeLa

c1ccc2[nH]ccc2c1
inactive: MKL-1 | MKL-2 | NIH3T3 | UISO | WaGa | C33A | CAOV3 | CASKI | Es-2 | HeLa

CCN[C@H]1CN(CCCOC)S(=O)(=O)c2sc(S(N)(=O)=O)cc21
inactive: MKL-1 | MKL-2 | NIH3T3 | UISO | WaGa | C33A | CAOV3 | CASKI | Es-2 | HeLa

OC(CCN1CCCC1)(c1ccccc1)C1CCCCC1 (configuration not stated)
inactive: MKL-1 | MKL-2 | NIH3T3 | UISO | WaGa | C33A | CAOV3 | CASKI | Es-2 | HeLa

CN1CCCN=C1COC(=O)C(O)(c1ccccc1)C1CCCCC1 (configuration not stated)
inactive: MKL-1 | MKL-2 | NIH3T3 | UISO | WaGa | C33A | CAOV3 | CASKI | Es-2 | HeLa

NNc1nnc(NN)c2ccccc12
inactive: MKL-1 | MKL-2 | NIH3T3 | UISO | WaGa | C33A | CAOV3 | CASKI | Es-2 | HeLa

CC(=O)N(CC(O)CO)c1c(I)c(C(=O)NCC(O)CO)c(I)c(C(=O)NCC(O)CO)c1I (configuration not stated)
inactive: MKL-1 | MKL-2 | NIH3T3 | UISO | WaGa | C33A | CAOV3 | CASKI | Es-2 | HeLa

CC1(C)[C@@H](OC(=O)CCC(=O)O)CC[C@]2(C)[C@H]3C(=O)C=C4[C@@H]5C[C@@](C)(C(=O)O)CC[C@]5(C)CC[C@@]4(C)[C@]3(C)CC[C@@H]12
inactive: MKL-1 | MKL-2 | NIH3T3 | UISO | WaGa | C33A | CAOV3 | CASKI | Es-2 | HeLa

COc1ccccc1Oc1c(NS(=O)(=O)c2ccc(C(C)(C)C)cc2)nc(-c2ncccn2)nc1OCCO
inactive: MKL-1 | MKL-2 | NIH3T3 | UISO | WaGa | C33A | CAOV3 | CASKI | Es-2 | HeLa

Cc1c(I)c(=O)n(-c2ccccc2)n1C
inactive: MKL-1 | MKL-2 | NIH3T3 | UISO | WaGa | C33A | CAOV3 | CASKI | Es-2 | HeLa

CCOC(N)=O
inactive: MKL-1 | MKL-2 | NIH3T3 | UISO | WaGa | C33A | CAOV3 | CASKI | Es-2 | HeLa

O=c1[nH]c2cc(C(F)(F)F)c(N3CCOCC3)cc2n(CP(=O)(O)O)c1=O
inactive: MKL-1 | MKL-2 | NIH3T3 | UISO | WaGa | C33A | CAOV3 | CASKI | Es-2 | HeLa

COc1nccnc1NS(=O)(=O)c1ccc(N)cc1
inactive: MKL-1 | MKL-2 | NIH3T3 | UISO | WaGa | C33A | CAOV3 | CASKI | Es-2 | HeLa

Cc1cc(=O)[nH]c(=S)[nH]1
inactive: MKL-1 | MKL-2 | NIH3T3 | UISO | WaGa | C33A | CAOV3 | CASKI | Es-2 | HeLa

CC1(C)S[C@@H]2[C@H](N=CN3CCCCCC3)C(=O)N2[C@H]1C(=O)O
inactive: MKL-1 | MKL-2 | NIH3T3 | UISO | WaGa | C33A | CAOV3 | CASKI | Es-2 | HeLa

Cc1cccc(C(=O)O)c1O
inactive: MKL-1 | MKL-2 | NIH3T3 | UISO | WaGa | C33A | CAOV3 | CASKI

CCCCCCCCCCCCCCCCCCO
inactive: MKL-1 | MKL-2 | NIH3T3 | UISO | WaGa | C33A | CAOV3 | CASKI | Es-2 | HeLa

O=C(O)/C=C/c1ccc(Cn2ccnc2)cc1
inactive: MKL-1 | MKL-2 | NIH3T3 | UISO | WaGa | C33A | CAOV3 | CASKI | Es-2 | HeLa

O=C(NCCCN1CCOCC1)c1ccc(Cl)cc1
inactive: MKL-1 | MKL-2 | NIH3T3 | UISO | WaGa | C33A | CAOV3 | CASKI | Es-2 | HeLa

O=C(O)CNC(=O)c1ccccc1I
inactive: MKL-1 | MKL-2 | NIH3T3 | UISO | WaGa | C33A | CAOV3 | CASKI | Es-2 | HeLa

NS(=O)(=O)c1cc(C2(O)NC(=O)c3ccccc32)ccc1Cl (configuration not stated)
inactive: MKL-1 | MKL-2 | NIH3T3 | UISO | WaGa | C33A | CAOV3 | CASKI | Es-2 | HeLa

O=C(O)[C@@H]1[C@H]2C[C@H]3c4[nH]c5ccccc5c4CCN3C[C@@H]2CC[C@@H]1O
inactive: MKL-1 | MKL-2 | NIH3T3 | UISO | WaGa | C33A | CAOV3 | CASKI | Es-2 | HeLa

CCCC(O)C(CC)CO (configuration not stated)
inactive: MKL-1 | MKL-2 | NIH3T3 | UISO | WaGa | C33A | CAOV3 | CASKI | Es-2 | HeLa

Cc1c(NC(=O)c2cccnc2)c(=O)n(-c2ccccc2)n1C
inactive: MKL-1 | MKL-2 | NIH3T3 | UISO | WaGa | C33A | CAOV3 | CASKI | Es-2 | HeLa

CC(=O)N[C@H]1[C@H]([C@H](O)[C@H](O)CO)OC(C(=O)O)=C[C@@H]1N=C(N)N
inactive: MKL-1 | MKL-2 | NIH3T3 | UISO | WaGa | C33A | CAOV3 | CASKI | Es-2 | HeLa

CC(=O)Oc1cccc(O)c1
inactive: MKL-1 | MKL-2 | NIH3T3 | UISO | WaGa | C33A | CAOV3 | CASKI | Es-2 | HeLa

COc1ccccc1OCC(O)CO (configuration not stated)
inactive: MKL-1 | MKL-2 | NIH3T3 | UISO | WaGa | C33A | CAOV3 | CASKI | Es-2 | HeLa

NC(=O)N[C@@H](CCC(=O)O)C(=O)O
inactive: MKL-1 | MKL-2 | NIH3T3 | UISO | WaGa | C33A | CAOV3 | CASKI | Es-2

O=C(O)Cn1c(C(=O)Nc2nc(-c3ccccc3Cl)cs2)cc2ccccc21
inactive: MKL-1 | MKL-2 | NIH3T3 | UISO | WaGa | C33A | CAOV3 | CASKI | Es-2 | HeLa

Cc1cc(C)nc(NS(=O)(=O)c2ccc(N)cc2)n1
inactive: MKL-1 | MKL-2 | NIH3T3 | UISO | WaGa | C33A | CAOV3 | CASKI | Es-2 | HeLa

N[C@@H](Cc1ccc(O)cc1)C(=O)O
inactive: MKL-1 3.97% [at 9.22 µM] | MKL-2 -20.6% [at 9.22 µM] | NIH3T3 inactive [at 9.27 µM] | UISO 19.3% [at 9.22 µM] | WaGa -2.96% [at 9.22 µM] | C33A 3.53% [at 11.6 µM] | CAOV3 -13.2% [at 11.6 µM] | CASKI 0.958% [at 11.6 µM] | Es-2 -4.06% [at 11.6 µM] | HeLa 11.2% [at 11.6 µM]

NC(=O)c1ccc([N+](=O)[O-])cc1Cl
inactive: MKL-1 | MKL-2 | NIH3T3 | UISO | WaGa | C33A | CAOV3 | CASKI | Es-2 | HeLa

CCCCC1(COC(=O)CCC(=O)O)C(=O)N(c2ccccc2)N(c2ccccc2)C1=O
inactive: MKL-1 | MKL-2 | NIH3T3 | UISO | WaGa | C33A | CAOV3 | CASKI | Es-2 | HeLa

CCOC(=O)[C@H](CCc1ccccc1)N[C@@H](C)C(=O)N1CCC[C@H]1C(=O)O
inactive: MKL-1 | MKL-2 | NIH3T3 | UISO | WaGa | C33A | CAOV3 | CASKI | Es-2 | HeLa

CN1C(=O)CC(c2ccccc2)C1=O (configuration not stated)
inactive: MKL-1 | MKL-2 | NIH3T3 | UISO | WaGa | C33A | CAOV3 | CASKI | Es-2 | HeLa

Cc1c(NC(C)C)c(=O)n(-c2ccccc2)n1C
inactive: MKL-1 | MKL-2 | NIH3T3 | UISO | WaGa | C33A | CAOV3 | CASKI | Es-2 | HeLa

Nc1ncnc(Nc2ccccc2)n1
inactive: MKL-1 | MKL-2 | NIH3T3 | UISO | WaGa | C33A | CAOV3 | CASKI | Es-2 | HeLa

O=C(O)c1cc(=O)c2ccccc2o1
inactive: MKL-1 | MKL-2 | NIH3T3 | UISO | WaGa | C33A | CAOV3 | CASKI | Es-2 | HeLa

Cc1c(C)c2c(c(C)c1OC(=O)c1cccnc1)CC[C@@](C)(CCC[C@H](C)CCC[C@H](C)CCCC(C)C)O2
inactive: MKL-1 | MKL-2 | NIH3T3 | UISO | WaGa | C33A | CAOV3 | CASKI | Es-2 | HeLa

CC[C@]12CCCN3CCc4c(n(c5ccccc45)[C@@](O)(C(=O)OC)C1)[C@@H]32
inactive: MKL-1 | MKL-2 | NIH3T3 | UISO | WaGa | C33A | CAOV3 | CASKI | Es-2 | HeLa
